Laboratory results: PubChem BioAssay (NCI)
This is part of a sample that, as a whole, favours compounds with a hit. Of some 83,000 tested, about 20% had one in any assay.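 Treatment: one concentration, 48 hours, 96-well format. Scoring: percent growth, with anything below 10 considered active.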 Unmarked numbers belong to inactive results. The source made the active and inactive calls.

These molecules were tested on HL-60(TB) leukemia (assay: NCI-60 one-dose screen, 48 h (100 = growth as untreated, 0 = no growth, -100 = all killed)). Conditions: 10 µM unless noted.

| Compound | growth |
| --- | --- |
| Cc1ccc(S(=O)(=O)Nc2cc(Sc3ccccc3)c(O)c3ccccc23)cc1 | -31.2% (active) |
| Cc1cc(C)nc(NC(N)=NCCc2ccccc2)n1 | 56.9% |
| O=c1cc(-c2ccccc2)oc2c1ccc1ccccc12 | 106% |
| C=CCN1CCCC1=O | 47.1% |
| CC(=O)O[C@]1(C(C)=O)CC[C@H]2[C@@H]3C=C(Cl)C4=CC(=O)CC[C@]4(C)[C@H]3CC[C@@]21C | 104% |
| CN(C)CCNC(=O)c1cc2c3cc(Cl)ccc3[nH]c2c2ncccc12 | -64.8% (active) |
| CCOC(=O)CCCn1c(-c2ccccc2)cc(-c2ccccc2)c(C#N)c1=O | 77.9% |
| Cn1cc(-c2noc(-c3cn(C)c4ncc(F)cc34)n2)c2cc(Br)ccc21 | 93.8% |
| CC(C)(C)c1ccc(OCCCCCCN2CCNCC2)cc1 | 15.2% |
| COc1ccc(Nc2cc(NC(=O)CNc3cc(OC)c(Cl)c(OC)c3Cl)ncn2)cc1 | 75.1% |
| N#C/C(=C\c1cccc2cnccc12)N1N=NC2C=CC=CC21 (stereo not given) | 8.65% (active) |
| O=C(COc1cccc(/C=C2\Cc3ccccc3C2=O)c1)c1ccc(Cl)cc1 | 94.2% |
| COc1ccc(/C=C/c2c(C(=O)/C=C/c3ccccc3)c(C)nc3ccccc23)cc1 | 6.07% (active) |
| CC(C)C1=NOC(=O)C1=Cc1cn(-c2cccnc2)nc1-c1ccccc1 | -0.56% (active) |
| O=C(CN1CCCCC1)Nc1ccc2oc(=O)ccc2c1 | 78.1% |
| COC(=O)c1nc(=S)[nH]c(C(=O)OC)c1C(=O)c1ccc(OC)cc1 | 107% |
| C#CCN1C(=O)/C(=c2\sc3n(c2=O)NC2C(N=3)N(CC)C(=O)N2CC)c2ccccc21 (stereo not given) | -34.3% (active) |
| COc1ccc(-c2nn(-c3cccc(Cl)c3)cc2-c2nc(N)[nH]c(=O)c2C#N)cc1 | 78.7% |
| CCCCN(CCCC)CCCCCCCCC(O)c1cc2ccccc2c2ccccc12 (stereo not given) | 28.5% |
| Cc1cccc2nc3ccccc3c(Nc3ccc(NS(C)(=O)=O)cc3)c12 | 1.14% (active) |

| Compound | growth |
| --- | --- |
| C=C1C(=O)O[C@H]2[C@H]1CC/C(CNC(=O)/C=C/c1cccc(OC)c1)=C\CC[C@@]1(C)O[C@@H]21 | -35.4% (active) |
| COc1ccc(NC(=O)c2sc3nc(C)c(C(=O)CCc4cccc(OC)c4)cc3c2N)cc1 | 34.6% |
| Fc1ccc(-c2nc(-c3ccc(-c4nc5ccc(F)cc5[nH]4)cc3)no2)cc1 | 96.3% |
| CC(=O)O[C@]1(C(C)=O)CCC2C3C[C@H](C)C4=CC(=O)CC[C@]4(C)C3CC[C@@]21C (stereo not given in full) | 87.4% |
| O=C(/C=C/c1ccc(Cl)cc1)c1ccc(NC(=O)N2CCN(c3cc4c(cc3F)c(=O)c(C(=O)O)cn4C3CC3)CC2)cc1 | 94.2% |
| Cc1ccc([N+](=O)[O-])cc1NC(=O)Nc1cccc(F)c1 | 58.7% |
| CC(C)C1=NOC(=O)C1=Cc1cn(-c2ccccc2)nc1-c1cccc([N+](=O)[O-])c1 | -4.77% (active) |
| Oc1ccc(N=Cc2ccccc2)cc1 | 0.519% (active) |
| CCCCc1ccc(N=Nc2ccc(OCC[N+](C)(C)C)cc2)cc1 | 25.2% |
| O=C(Nc1nccs1)c1noc2ccccc12 | 95% |
| CC(=O)CC(C)(C)c1ccc(Cl)cc1 | 69.9% |
| N=C(N)c1ccc(-c2ccc(-c3ccc(Cl)cc3)s2)s1 | -58.6% (active) |
| Cc1nc2sc(C(=O)Nc3cccc(Cl)c3C)c(N)c2cc1C(O)c1ccccc1 (stereo not given) | -42.3% (active) |
| CC(=O)Nc1sc2c(c1-c1nc3ccccc3s1)CNC2 | 28.4% |
| COC(=O)C1Cc2ccccc2CN1C(=O)c1ccc2c(c1)Cc1ccccc1-2 (stereo not given) | 13.4% [50 µM] |
| O=C1CCCN1C1CCN2CCCc3cccc1c32 (stereo not given) | 92.7% |
| Cc1ccc(S(=O)(=O)N/N=C2\CCCc3ccccc32)cc1 | 80.4% |
| O=[n+]1c2ccccc2n([O-])c2cc(Cl)ccc21 | -0.993% (active) |
| Nc1ncnc2c1N=C(c1ccc(Cl)cc1)CC(c1cccc(Nc3ccnc4cc(Cl)ccc34)c1)N2 (stereo not given) | 55.3% |
| FC(F)(F)c1cc(NC2=NCCN=C(Nc3cc(C(F)(F)F)cc(C(F)(F)F)c3)SS2)cc(C(F)(F)F)c1 | 52.9% |
